Experiments:
[1] = biological target: T1, Aspartate--tRNA(Asp/Asn) ligase (Mycobacterium tuberculosis (strain ATCC 25618 / H37Rv)) (UniProt P9WFW3); assay: Assay for Asp RNA synthetase-1 from Mycobacterium tuberculosis; format: functional; parameters: scale not given: direction of the effect not stated beside the values; conditions: 30 µM; also: in the data most compounds retested in dose-response had high values
T1 sequence (whole entry): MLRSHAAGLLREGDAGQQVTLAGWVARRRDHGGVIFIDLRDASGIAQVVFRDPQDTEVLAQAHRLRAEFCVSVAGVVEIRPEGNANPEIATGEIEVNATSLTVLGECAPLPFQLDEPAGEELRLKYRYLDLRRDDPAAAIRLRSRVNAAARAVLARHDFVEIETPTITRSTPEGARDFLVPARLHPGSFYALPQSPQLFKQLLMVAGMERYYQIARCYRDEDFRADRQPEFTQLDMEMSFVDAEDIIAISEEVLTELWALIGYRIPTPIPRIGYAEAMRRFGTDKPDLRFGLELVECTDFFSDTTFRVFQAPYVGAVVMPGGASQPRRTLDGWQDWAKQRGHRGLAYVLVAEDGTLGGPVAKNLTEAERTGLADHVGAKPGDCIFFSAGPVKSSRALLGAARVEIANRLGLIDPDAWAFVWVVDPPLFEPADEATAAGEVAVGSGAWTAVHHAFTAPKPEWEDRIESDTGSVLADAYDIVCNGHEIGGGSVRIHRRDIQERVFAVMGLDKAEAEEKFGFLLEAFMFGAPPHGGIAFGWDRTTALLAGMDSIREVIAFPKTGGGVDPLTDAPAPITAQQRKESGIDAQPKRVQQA

[2] = biological target: Shiga toxin 2 (Escherichia coli O157:H7) (UniProt P09385+P09386); assay: E. coli 0.157:H7 Shiga Toxin SOP - stx2 screening assay; format: functional; parameters: scale not given: direction of the effect not stated beside the values; conditions: 30 µM

Compound	Percent Effect [1] [%]	Percent Effect [2] [%]
CCS(=O)(=O)N1CCC2(CC1)CN(Cc1ccccn1)C(=O)CO2	0.198	-10.6
Cc1noc(CN(Cc2ccc3c(c2)OCO3)Cc2ccc(C)o2)n1	13.9	29
O=C1NC2(CCN(C(=O)Cc3ccsc3)CC2)CC1c1ccncc1 (centres undefined)	1.5	-5.98
CC(C)NC(=O)N1CCN(C(=O)N(C)C)CC2(CC(=O)N(C)C2)C1 (centres undefined)	-7.76	-39.2
COc1ccccc1CN1CCC2(CC1)CC(Oc1ccccn1)CO2 (centres undefined)	1.6	-0.702
O=C(c1csc(Br)c1)N1CCCC(n2ccnc2)C1 (centres undefined)	-1.27	-53.5
CC(C)CN1CCC2(CCN(C(=O)c3ccc(F)cc3)CC2)C1=O	-3.41	-8.12
O=C(CCc1cc(O)no1)N1CCCC(COc2ccc(F)cc2)C1 (centres undefined)	-2.45	-19.8
Cc1ccccc1CSCCn1nc2ccccn2c1=O	-1.33	26.4
O=C(c1cccnc1-n1cccn1)N1CCN(CC2CC2)CC1	-1.91	7.9
O=C(CN1CCC(c2cccc(F)c2)C1)NCc1ccco1 (centres undefined)	-0.144	-21.6
CC(C)NC(=O)c1nnn(-c2cccc(C(F)(F)F)c2)c1N	0.111	-1.08
COc1cc(CCC(C)O)c(OC)c2c1OCO2 (centres undefined)	-0.435	-10.2
CCOc1ccc(S(=O)(=O)NCc2cccnc2N(C)C)cc1	1.46	-16.7
CCN1CCN(Cc2ccnc(-c3cccnc3)n2)CC1	-0.64	-13.1
Cc1c(C(=O)NCC(C)C)nnn1-c1cccc2c1CCN(C)C2	0.928	-7.34
CN(C)C(=O)C1(CCCc2ccncc2)CCCN1 (centres undefined)	-0.998	11.3
COc1ccc(C2=CCN(C(=O)CN(C)Cc3ccoc3)CC2)cc1	-8.11	-67.5
CN1CCC(CCNC(=O)c2ccc(N(C)S(C)(=O)=O)cc2Cl)CC1	1.1	-50.8
COCCc1noc(CN2CCCC(Cn3nc(C)nc3C)C2)n1 (centres undefined)	12.8	22.8
CCOCC1CC2(CCN(Cc3ccccn3)CC2)CO1 (centres undefined)	0.869	-0.96
O=C(CC1CC1)NCc1cc(=O)n2c(n1)CN(Cc1ccoc1)CCC2	-2.64	-17
CNc1oc(-c2ccc(OC)c(S(=O)(=O)N3CCCCC3)c2)nc1C#N	-1.39	-28.4
Cc1ccc(Cl)cc1C(=O)N1CCC2(CC1)c1ccccc1[C@@H](N)[C@@H]2O	-0.814	-5.92
CCOc1ccc(N2CCCN=C2NC(=O)c2cccc(Cl)c2)cc1	9.12	-69.6
CN1CCc2nc(C3CCN(C(=O)CCC4CCCC4)CC3)ncc2C1	2.63	-43.2

Compound	Percent Effect [1] [%]	Percent Effect [2] [%]
O=C(CN1CCOC(Cn2cccn2)C1)NCCc1ccc(F)cc1 (centres undefined)	4.34	12
CC(C)c1nc2c(n1C)CCN(CC(=O)Nc1ccc(Cl)cn1)C2	3.34	-0.161
CC(O)CN1CCN(C(=O)c2ccc(Cn3cccc3)cc2)CC1 (centres undefined)	11	19.4
COC(=O)CN(C)C1CCc2ccccc21 (centres undefined)	-6.57	28.1
CC(C)NS(=O)(=O)c1cc(C(=O)O)cc(-c2ccccc2CN(C)C)c1	1.25	-13.2
CC(C)n1ccnc1C1CCN(C(=O)c2cc[nH]n2)CC1	-0.496	14.3
Clc1ccccc1-c1nc(CNCCn2cccn2)cs1	-1.68	15.3
Cc1ccc(NC(=O)C2CSCN2C(=O)c2cnccn2)c(C)c1 (centres undefined)	1.01	-39.3
O=C(CCc1cccs1)N1CCC(N2CCNC2=O)CC1	-2.08	-4.13
O=C(c1ccncc1)N1CCC(c2nc(O)cc(-c3cccnc3)n2)C1 (centres undefined)	-1.81	4.42
CCN(C(=O)CS(=O)(=O)Cc1cc(Cl)c2c(c1)OCCCO2)C1CC1	-0.343	4.47
CN(Cc1ccccc1Br)C(=O)Cn1nc(-c2ccc(F)cc2)oc1=O	7.4	-11.3
CN(C)C(=O)c1ccc(CNC(=O)NCCN(C)C2CCCC2)cc1	1.57	14.3
FC(F)(F)c1nc(NC2CCCC2)c2ccccc2n1	0.562	-0.0663
O=C(NC[C@]12COC[C@H]1CN(Cc1nccs1)C2)N1CCCC1	1.45	-23.5
CCOC(=O)CN1CCC(C(=O)c2cc(F)ccc2F)CC1	-0.233	-13.5
CC1COCCN1C(=O)c1cccc(OCc2cscn2)c1 (centres undefined)	-6.86	0.62
CC(=O)NCCNC(=O)c1cnc(-c2ccccc2)nc1	4.64	-11.3
CC(=O)NC1CCCN(C(=O)NCc2cccnc2N(C)C)C1 (centres undefined)	-7.86	-12.4
Cc1n[nH]c(C)c1C1CCCN1C(=O)NCC(=O)NC(C)(C)C (centres undefined)	1.47	-24.4
O=C(Nc1cnccn1)[C@@H]1COC[C@H]2CN(C3CCCC3)C[C@H]21	-5.7	18
CCNC(c1cccnc1)c1cc(C)cc(C)c1 (centres undefined)	-2.55	-3.23
Cc1nc(COC[C@@H]2CC[C@H]3[C@H](CCN3c3ncccn3)O2)cs1	1.87	-14.4
CCSCCNC(=O)C(c1cccc(F)c1)N(C)C (centres undefined)	0.0558	12.8
CC(O)CNC(=O)NCc1cccnc1OC1CCCC1 (centres undefined)	-4.34	-12.4
CCc1cnc2c(c1NCc1cccc(OC)c1)c(=O)n(C)c(=O)n2C	-0.0729	-21.5

Compound	Percent Effect [1] [%]	Percent Effect [2] [%]
COc1ccc(NC(C)C(=O)N2CCN(Cc3ccccc3)CC2)cn1 (centres undefined)	3.97	-11.8
C1CC(c2noc(C3CC3)n2)CN(Cc2noc(C3CC3)n2)C1 (centres undefined)	-1.05	6.22
CCCn1nc2c(cc1=O)CN(Cc1cc(C)on1)CC2	10	-9.16
Cc1ccc(C2CSCCN2C(=O)c2ccc(C(N)=O)cc2)o1 (centres undefined)	-1.11	8.19
O=C(Nc1ccnc(OC2CCOC2)c1)C1CCC1 (centres undefined)	-4.32	-20.1
Cc1cc(C(=O)NCc2ccnc(N(C)C)c2)c(C)o1	5.55	-9.84
O=C1CCC2(CCN(Cc3cc(F)cc(F)c3)CC2)CN1CCO	-0.529	6.69
O=C(c1cnc(-c2cccs2)s1)N1CCCC(n2cccn2)C1 (centres undefined)	2.29	17.4
O=C(NCCCO)Nc1cccc(Cl)c1F	1.48	-9.57
CC(C)c1ccc(OCCC(=O)N2CCC(CC(N)=O)CC2)cc1	-0.478	29.9
COC(=O)c1cccc(NC(=O)CCn2nc(-c3cccs3)oc2=O)c1	1.89	18.1
Cn1cccc1C(=O)Nc1cc(F)ccc1OCC1CCCO1 (centres undefined)	-6.53	22
CCOc1ccccc1C(CC(=O)Nc1nc(C)cs1)NC(C)=O (centres undefined)	-0.233	30.8
c1ccc(CN2CC[C@@H]3O[C@@H](COCC4CCOCC4)CC[C@@H]32)nc1	7.81	-21.9
CN(C)C[C@H]1OC[C@@H]2CCN(S(=O)(=O)c3ccccc3)C[C@@H]21	4.96	-1.44
COc1c(CNCCNC(=O)Cc2ccc(F)cc2)c(C)nn1C	1.84	30.8
O=C1CC(c2cccc(O)c2)c2sc(C(=O)O)c(-c3ccccc3)c2N1 (centres undefined)	-3.78	-24.7
COc1cccc2c1ccn2CCC(=O)NCCCC(=O)O	-1.42	-21
COc1ccc(OCc2cc(C(=O)N3CCN[C@H](C)C3)n[nH]2)c(Cl)c1	-1.22	-61
c1cnnc(N2CCCC(NCc3nc(C4CC4)no3)C2)c1 (centres undefined)	6.87	-18.7
CCN1CC(C(=O)NC(C)(C)CNC(=O)OC(C)(C)C)CC1=O (centres undefined)	4.36	15.4
Cc1nc(CN2CCOC(CNc3cccnn3)C2)cs1 (centres undefined)	-1.08	-2.07
Cc1ccn(-c2ccc(C(=O)N3CCCC(C(N)=O)C3)cc2)n1 (centres undefined)	-3.4	8.96
OC1CCN(Cc2c(C3CCCNC3)[nH]c3ncccc23)CC1 (centres undefined)	7.49	-0.778
COc1ccc(OC)c(NC(=O)c2nc3ccccc3n(C)c2=O)c1	1.01	-23.2
Cc1cnn(CC2CCCCN2Cc2nnc(-c3ccco3)o2)c1 (centres undefined)	11.6	2.18

Compound	Percent Effect [1] [%]	Percent Effect [2] [%]
COCCCNC(=O)N1CCCC(c2nncn2C)C1 (centres undefined)	1.97	21.1
Cn1cccc1C(=O)N1CCC2(CC1)CN(c1cncnc1)C(=O)CO2	-4.72	-1.71
CC(C)n1ccnc1C1CCN(Cc2ccc(Cl)s2)CC1	4.1	-48.4
Cc1cnc(CNc2c(F)cccc2-n2cccn2)o1	-2.01	-27.4
CC(C(=O)NCc1ccc(-n2cncn2)nc1)n1ccnc1 (centres undefined)	5.56	19.8
O=S(=O)(CCCN1CCCC1Cn1cncn1)c1ccccc1 (centres undefined)	-1.76	-32.7
CC(C)c1nn(C)c(N(C)C)c1CNCc1ccc2c(c1)OCO2	-1.77	30.6
Cc1cnn(CC(C)NCc2ccc(OCc3ccncc3)cc2)c1 (centres undefined)	-0.0437	-25.9
Cc1nc(C)n(CC2CCCN(Cc3cccc(C#N)c3)C2)n1 (centres undefined)	3.85	25.5
COc1ccc(C2CC(=O)Nc3c2nc2n3CCCC2)cc1O (centres undefined)	-2	-3.52
O=C(Nc1ccc(F)c(Br)c1)N1CCCC1	4.74	-23.1
CCc1noc(C)c1C(=O)N1CCCC1Cn1cc(C)cn1 (centres undefined)	4.02	31.4
COc1c(CNC2CCCc3ccccc32)c(C(C)C)nn1C (centres undefined)	-0.233	-10.1
CCOC(=O)CCC(=O)N1CCC(Oc2ccc(C(F)(F)F)cn2)CC1	-1.91	12.6
O=C(NC(Cc1ccsc1)c1nccs1)C1CCOCC1 (centres undefined)	1.44	15.3
COc1cccc(N2CCN(Cc3ccc(NC(C)=O)cc3)CC2=O)c1	-1.75	-2.21
Cn1cccc1C(=O)N1CCc2ncc(Cn3cccn3)n2CC1	-0.291	-19.1
Cc1ncoc1C(=O)N1C[C@H]2CCC[C@@]2(COCC2CCOCC2)C1	-1.27	3.67
Cc1cnccc1CN1C[C@@H](O)[C@H](Oc2ccccc2)C1	0.283	-4.47
COc1ccc2cc(C(=O)N3CCCCC3Cn3cccn3)[nH]c2c1 (centres undefined)	-2.15	16.3
Cn1cc(N2CCC3(CCN(Cc4nccs4)C3)C2=O)cn1 (centres undefined)	-0.749	-2.2
CCC(C)(NCC(=O)Nc1nc(C)cs1)c1nc(C)cs1 (centres undefined)	2.89	-28.4
Cc1ncc2c(n1)CN(Cc1noc(C3CC3)n1)CC2	0.182	-46.9
CC(C)c1csc(C2CCCN(C(=O)c3ccc(=O)n(C)n3)C2)n1 (centres undefined)	-1.11	-6.52
